# Screening data as filed in PubChem BioAssay.
# Mtb betalactam = beta-lactam sensitization of Mtb H37Rv. 0.27% of 330,000 active. AID 434955. M. tuberculosis H37Rv growth with meropenem, percent inhibition. inhibition, % at 25 µM; call rule not given here;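 also: growth measured after seven days incubation then overnight dye step; 0% = bacteria only wells and 100% = bacteria with antibiotic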
# Rv3671c inh = inhibits the M. tuberculosis serine protease Rv3671c | P9WHR9 | inhibition, % at 5.96 µM | 0.048% of 320,000 active; in the data active = inhibition above about 38%;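 also: extracellular domain of Rv3671c used as enzyme; 0% = enzyme with DMSO and 100% = no enzyme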
# UGM FP inh = inhibitors of M. tuberculosis UDP-galactopyranose mutase; P9WIQ1; purified UGM, fluorescence polarization probe displacement; inhibition, % at 10 µM; 0.06% of 320,000 active; in the data active = inhibition above about 10%, passing the limit was not always enough; inconclusive = no clear call, values can overlap the other calls
# GDH-TPI inh = GDH-TPI coupled enzyme inhibition counter-screen. GDH-TPI coupled enzyme counterscreen, NADH absorbance. inhibition, % at 4.8 µM. 1.2% of 360,000 active; in the data active = inhibition above about 30%;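 also: 0% = DMSO wells and 100% = wells lacking the enzyme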
# RecA intein inh = inhibitors of M. tuberculosis RecA intein splicing | 0.75% of 290,000 active | P9WHJ3 | cell-free RecA intein splicing, fluorescence | AID 2221 | inhibition, % (concentration not given with the values); in the data active = inhibition above about 30%; inconclusive = no clear call, values can overlap the other calls;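 also: 0% = vehicle wells and 100% = reference inhibitor control wells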
# Target sequence (P9WHJ3 whole entry, looked up): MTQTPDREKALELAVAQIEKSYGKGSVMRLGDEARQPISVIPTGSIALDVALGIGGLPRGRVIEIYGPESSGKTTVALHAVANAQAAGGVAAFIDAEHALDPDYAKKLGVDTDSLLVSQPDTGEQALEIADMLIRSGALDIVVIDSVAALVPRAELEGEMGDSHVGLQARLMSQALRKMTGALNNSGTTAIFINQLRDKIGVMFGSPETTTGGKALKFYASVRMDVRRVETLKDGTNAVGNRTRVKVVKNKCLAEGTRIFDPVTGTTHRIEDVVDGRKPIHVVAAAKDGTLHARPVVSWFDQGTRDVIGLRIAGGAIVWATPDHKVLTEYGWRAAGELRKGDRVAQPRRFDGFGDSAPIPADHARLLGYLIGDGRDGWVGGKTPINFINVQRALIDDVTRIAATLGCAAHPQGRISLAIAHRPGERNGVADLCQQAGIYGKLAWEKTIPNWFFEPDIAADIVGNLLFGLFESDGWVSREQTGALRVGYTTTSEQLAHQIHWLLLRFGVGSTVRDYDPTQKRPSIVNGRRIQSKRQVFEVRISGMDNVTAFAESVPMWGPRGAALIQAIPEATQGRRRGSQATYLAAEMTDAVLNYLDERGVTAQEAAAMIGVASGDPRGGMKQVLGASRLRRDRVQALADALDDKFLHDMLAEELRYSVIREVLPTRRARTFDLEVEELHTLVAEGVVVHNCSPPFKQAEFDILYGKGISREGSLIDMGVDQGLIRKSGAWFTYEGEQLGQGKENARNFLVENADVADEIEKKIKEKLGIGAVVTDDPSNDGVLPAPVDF
# FBA Mtb inh = inhibitors of M. tuberculosis fructose-bisphosphate aldolase | P9WQA3 | purified M. tuberculosis FBA, fluorescence read-out | inhibition, % at 1 µM | 2.3% of 360,000 active | AID 588726; in the data active = inhibition above about 27%;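 also: 0% = vehicle and 100% = reference inhibitor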
# Numbers without * were called inactive; ? = inconclusive; nt = not tested or not shown; + = active, no number; ! = not active in a repeat. Rows were chosen to be rich in hits. Some 4% of all compounds tested hit in one or more screens of this group.
SMILES,Mtb betalactam,Rv3671c inh,UGM FP inh,GDH-TPI inh,RecA intein inh,FBA Mtb inh
COc1ccc(-c2cn(CCC(=O)O)c(C)n2)cc1,1,6,1,-1,nt,-1
CNc1oc(/C=C/c2ccccc2)nc1C#N,2,-4,3,38*,-39,+
N#C/C(=C\c1cn(-c2ccccc2)nc1-c1cccnc1)c1nnc2n1CCCCC2,8,4,2,39*,3,3
N#C/C(=C\c1cccs1)c1nc2ccccc2[nH]1,-4,-13,0,29,-2,-3
CC(=O)Nc1c(Cl)cnn(-c2ccccc2)c1=O,-7,-3,0,43*,1,1
Cc1cc(OCC(=O)NC2CCN(Cc3ccccc3)CC2)c2c(C)cc(=O)oc2c1,-1,-12,-1,0,1,19
C(=NN=Cc1c[nH]c2ccccc12)c1c[nH]c2ccccc12,nt,nt,nt,41*,nt,-3
COc1ccc(/C(C)=N/NC(=O)c2ccc(N(C)C)cc2)cc1,6,1,2,35*,-3,0
COc1ccc(C(CNC(=O)c2ccc(OC)c(S(=O)(=O)N3CCCC3)c2)N2CCCC2)cc1 (stereo unspecified),2,4,1,5,nt,5
COc1ccc2oc(C(=O)OCC(=O)Nc3ccc(C)c(S(=O)(=O)N4CCOCC4)c3)c(C)c2c1,nt,nt,nt,10,nt,25
O=C(CN1CCCC1)N1CCCc2c1c(=O)oc1ccc(OCc3ccccc3)cc21,-2,-1,3,34*,2,21
Cc1ccc(/C=N/NC(=O)c2ccc(C(=O)N/N=C/c3ccc(C)s3)o2)s1,-10,0,-1,68*,-34,1
CC1(C(=O)Nc2cccc3ccccc23)CCN1C(=O)Cc1ccccc1Cl (stereo unspecified),nt,nt,nt,-1,nt,-4
COC(=O)C1=C(C(=O)OC)C(C(=O)OC)C(C(=O)OC)C(C(=O)OC)(C(=O)OC)C(C(=O)OC)=C1C(=O)OC (stereo unspecified),nt,nt,nt,-3,nt,-1
CCc1cc(=O)oc2cc(OC(=O)c3ccco3)ccc12,-19,-4,-1,3,26,+
O=C1CCC/C1=C/Nc1ccc(Cl)cc1,0,6,-1,32*,0,-2
CN(C(=O)COC(=O)C1CSC2(C)CCC(=O)N12)c1ccccc1 (stereo unspecified),-9,11,3,6,2,1
Cc1cc(C(=O)CCC(=O)NC(C)c2ccc(S(N)(=O)=O)cc2)c(C)s1 (stereo unspecified),-8,-5,3,-14,-2,-1
O=C(/C=C/c1ccc(O)c(O)c1)O[C@@H]1C[C@](O)(C(=O)O)C[C@@H](O)[C@H]1O,-4,5,1,50*!,-6,1
COc1ccccc1OCCNc1ccc(S(=O)(=O)N2CCCC2)cn1,nt,nt,nt,-2,nt,0
O=C(Cc1ccc(NC2=NC3CS(=O)(=O)CC3S2)cc1)N1CCN(c2ccc(F)cc2)CC1 (stereo unspecified),-7,0,1,-9,-3,-3
CC1CN(C(=O)c2ccc(NS(=O)(=O)c3ccc(F)c(F)c3)cc2)CC(C)O1 (stereo unspecified),0,7,-3,-14,3,0
Cc1sc2nc(C)n(/N=C/c3ccc(O)cc3)c(=O)c2c1C,-1,-2,0,40*,2,-3
FC(F)(F)c1cc(-c2ccccc2)nc(NCC2CCCO2)n1 (stereo unspecified),3,-1,3,3,3,-1
COc1cc(/C=C2\C(=N)N3N=C(S(=O)(=O)CC(C)C)SC3=NC2=O)ccc1OC(=O)c1ccco1,3,-6,-7,nt,32*,nt
SMILES,Mtb betalactam,Rv3671c inh,UGM FP inh,GDH-TPI inh,RecA intein inh,FBA Mtb inh
O=C(NCCCN1CCOCC1)c1ccc2c(c1)N(Cc1ccccc1)CCS2,-3,-25,2,0,0,119*
Cc1nc2ccccn2c1C(=O)NC1CCCC1,-2,6,0,1,1,6
COCCNC(=S)N/N=C(\C)c1ccccc1O,95,-1,0,31*,0,1
CC(=O)NC(CC(=O)OCC(=O)N1CCN(S(=O)(=O)c2ccc(C)cc2C)CC1)c1ccccc1 (stereo unspecified),-2,5,2,0,nt,2
Cc1nc(Nc2ccc(C(=O)O)cc2)sc1-c1ccccc1,14,-11,1,37*,-3,-2
CN(C(=O)c1ccc(Br)o1)C1(C)CCS(=O)(=O)C1 (stereo unspecified),-7,-10,-3,2,2,0
COc1cc(/C=C2/C(=O)ON=C2c2ccccc2)ccc1O,8,-8,3,37*,-1,-1
COc1ccc(C2/C(=C(/O)c3ccccc3)C(=O)C(=O)N2c2ccccn2)c(OC)c1 (stereo unspecified),-3,-3,0,31*,0,1
Cc1c(CC(=O)N2C[C@H]3C[C@@H](C2)c2cccc(=O)n2C3)c(=O)oc2cc(O)c(Cl)cc12,-4,-11,3,31*,-486,nt
COc1ccc(-n2nc(C(=O)NCC(=O)NCCCN3CCOCC3)c3ccccc3c2=O)cc1,0,0,0,6,1,1
O=C(Nc1nc2ccccc2n1CCOc1ccccc1)c1ccco1,94,2,-1,34*,1,3
CCCc1nnc(SCC(=O)N2CCCCC2C)n1CCOC (stereo unspecified),-8,0,3,1,-1,4
Nc1nc(N)c2c(ccc3nccc32)[nH]1,0,8,-4,21,18,114*
COc1ccc(C2CC(c3ccccc3)=NN2c2ccc(/C=N/NC(=O)c3ccncc3)cc2)cc1 (stereo unspecified),99,-9,-1,2,-77,-2
Cc1ccccc1C(=O)Nc1cccc(NC(=O)c2ccc(-c3ccc(Br)cc3)o2)c1,86,-5,3,34*,3,-2
O=S(=O)(Nc1cccc(-c2cn3ccsc3n2)c1)c1ccc(F)cc1,-2,-16,0,-5,4,1
CC(C)CC1C(=O)N(Cc2cn(CC3CCCCC3)nn2)CCS(=O)(=O)N1Cc1ccc(-c2ccc(F)nc2)cc1 (stereo unspecified),nt,nt,nt,-1,nt,1
Cc1ccc(-c2onc3ccc(C(=O)/C=C/N(C)C)cc23)cc1,2,-18,1,24,0,1
C/C(=N\Nc1ccc(Cl)c(C(=O)O)c1)c1cc2ccccc2o1,1,-4,0,31*,nt,-1
COc1cc2oc(=O)cc(CN3CCN(C(C)=O)CC3)c2cc1Cl,nt,nt,nt,nt,nt,2
Cc1c(N=Cc2nc3ccccc3[nH]2)c(=O)n(-c2ccccc2)n1C,-4,5,2,42*,-6,-2
O=C(NN=Cc1ccccc1O)C(O)c1ccccc1 (stereo unspecified),nt,nt,nt,9,nt,4
O=C(O)C1CCC(N2C(=O)c3cccc([N+](=O)[O-])c3C2=O)CC1 (stereo unspecified),-3,6,2,6,-6,0
CCN(CC)c1ccc(C=Nc2ccccc2)c(O)c1,7,-6,-1,34*,-5,-2
COCCNC(=O)c1cc(-c2ccccc2C)nn1CC1CC(c2cccnc2)=NO1 (stereo unspecified),-3,3,-1,11,nt,4
CCN(CC)c1ccc(C(=O)OCC(=O)NC(C)(C)C)cc1,-4,4,0,57*,0,-2
